Measured values taken from the supplement of paper PMC10849652.
The full data set covers some 7,900 targets. This sample favours those with a hit. About 0.6% of all pairs of compound and target were hits. Values without a mark were called inactive.

Legend:
Assay in all cases: log2 fold change, soluble protein after heating vs DMSO (PISA); higher = thermal stabilisation; K562 cells, 10 uM, 30 min; active = over 0.2 and 3.5 SD of the protein, either way, in both replicates (recomputed)
[1] = compound: CC1=C(C=C(C=C1)NC(=O)C2=CC(=CC=C2)C(C)(C)C#N)NC3=CC4=C(C=C3)N=CN(C4=O)C
Summary of the method: (§1)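 K562 cells at 2×10^6 cells/mL were treated with 10 μM compound for 30 min. Aliquots were heated for 3 min across 48°C-58°C, pooled, and extracted in PBS with 0.5% NP-40 at 4°C; soluble protein was the supernatant after 21,000xg for 90 min. Soluble protein was quantified by TMTpro 16plex LC-MS/MS with channel sums equalised, and reported as log2 fold change in thermal stability against DMSO controls, with values from duplicates.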

[2] = compound: CC1=C(C=C(C=C1)NC(=O)C2=CC(=CC=C2)N(C)C)NC(=O)C3=CC=C(C=C3)O
Summary of the method: as §1

[3] = compound: CC1=CC=C(C=C1)SC2=C3C=C(SC3=CN=C2)C(=O)N
Summary of the method: as §1

[4] = compound: CC1=NC(=CC=C1)C2=C(N=C(N2)C(C)(C)C)C3=CC4=NC=CN=C4C=C3
Summary of the method: as §1

[5] = compound: CCCCN(Cc1ccc(C(=O)NO)cc1)C(=O)Nc1ccccc1 [Nexturastat A]
Summary of the method: as §1

[6] = compound: CCCS(=O)(=O)Nc1ccc(F)c(C(=O)c2c[nH]c3ncc(-c4ccc(Cl)cc4)cc23)c1F [vemurafenib]
Summary of the method: as §1

[7] = compound: CCCS(=O)(=O)Nc1ccc(F)c(C(=O)c2c[nH]c3ncc(Cl)cc23)c1F
Summary of the method: as §1

[8] = compound: CCCc1cc(C)[nH]c(=O)c1CNC(=O)c1cc(-c2ccnc(N3CCN(C)CC3)c2)cc2c1cnn2C(C)C
Summary of the method: as §1

[9] = compound: CCN(CC)Cc1ccc2cc(COC(=O)Nc3ccc(C(=O)NO)cc3)ccc2c1 [givinostat]
Summary of the method: as §1

[10] = compound: CCN(CCCOc1ccc2c(Nc3cc(CC(=O)Nc4cccc(F)c4)[nH]n3)ncnc2c1)CCOP(=O)(O)O [barasertib]
Summary of the method: as §1

[11] = compound: CC[C@@H]1C(=O)N(C)c2cnc(Nc3ccc(C(=O)NC4CCN(C)CC4)cc3OC)nc2N1C1CCCC1
Summary of the method: as §1

[12] = compound: CC[C@@H]1C(=O)N(C)c2cnc(Nc3ccc(C(=O)N[C@H]4CC[C@H](N5CCN(CC6CC6)CC5)CC4)cc3OC)nc2N1C(C)C [volasertib]
Summary of the method: as §1

[13] = compound: CC[C@H](C)N1C=C(C2=C(C=C(C=C21)C3=CN=C(C=C3)N4CCNCC4)C(=O)NCC5=C(C=C(NC5=O)C)C)C
Summary of the method: as §1

[14] = compound: CC[C@H](C)[C@@H](C(=O)N[C@@H]([C@@H](C)O)C(=O)N[C@@H](CC(C)C)C(=O)[C@]1(CO1)C)NC(=O)[C@H]([C@@H](C)CC)N(C)C(=O)C [epoxomicin]
Summary of the method: as §1

[15] = compound: CCn1c(C(=O)N(C2CC2)C2CC2)cc2c3c(ncn3C)c(Nc3cc(C)n(C)n3)nc21
Summary of the method: as §1

[16] = compound: CCn1cc(-c2ccnc3[nH]c(-c4cccc(CN(C)C)c4)cc23)c(-c2ccc(NC(=O)N(C)C)cc2)n1
Summary of the method: as §1

[17] = compound: CN(C)CC(=O)Nc1ccc2[nH]c(=O)c3ccccc3c2c1
Summary of the method: as §1

[18] = compound: CN(CCOC1=CC=C(C=C1)C[C@H]2C(=O)NC(=O)S2)C3=CC=CC=N3 (racemic) [rosiglitazone]
Summary of the method: as §1

[19] = compound: CN1C2=C(C3=C1C(=O)N(N=C3)CC4=CC(=CC=C4)N)SC(=C2)S(=O)C
Summary of the method: as §1

[20] = compound: CN1CCC(CNc2ccc3ncc(-c4cccc(OC(F)(F)F)c4)n3n2)CC1
Summary of the method: as §1

Chain of UniProt Q03252 (Q03252 whole entry, looked up): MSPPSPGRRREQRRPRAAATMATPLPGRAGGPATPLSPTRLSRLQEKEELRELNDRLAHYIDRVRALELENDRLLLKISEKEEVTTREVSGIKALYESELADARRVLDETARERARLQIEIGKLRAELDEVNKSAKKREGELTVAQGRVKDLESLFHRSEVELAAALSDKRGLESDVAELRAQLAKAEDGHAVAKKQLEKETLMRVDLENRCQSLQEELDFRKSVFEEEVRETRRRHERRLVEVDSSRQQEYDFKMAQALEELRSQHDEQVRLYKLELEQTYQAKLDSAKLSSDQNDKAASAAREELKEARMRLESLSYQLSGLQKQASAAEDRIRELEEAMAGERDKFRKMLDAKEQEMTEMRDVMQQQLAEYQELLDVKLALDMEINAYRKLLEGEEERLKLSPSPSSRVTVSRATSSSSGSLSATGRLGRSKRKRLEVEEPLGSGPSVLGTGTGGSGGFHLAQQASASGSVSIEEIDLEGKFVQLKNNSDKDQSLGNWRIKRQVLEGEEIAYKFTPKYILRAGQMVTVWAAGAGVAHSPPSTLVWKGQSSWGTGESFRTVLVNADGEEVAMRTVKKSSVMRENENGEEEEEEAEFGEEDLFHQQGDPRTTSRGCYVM
Chain of UniProt Q9NQG6 (Q9NQG6 whole entry, looked up): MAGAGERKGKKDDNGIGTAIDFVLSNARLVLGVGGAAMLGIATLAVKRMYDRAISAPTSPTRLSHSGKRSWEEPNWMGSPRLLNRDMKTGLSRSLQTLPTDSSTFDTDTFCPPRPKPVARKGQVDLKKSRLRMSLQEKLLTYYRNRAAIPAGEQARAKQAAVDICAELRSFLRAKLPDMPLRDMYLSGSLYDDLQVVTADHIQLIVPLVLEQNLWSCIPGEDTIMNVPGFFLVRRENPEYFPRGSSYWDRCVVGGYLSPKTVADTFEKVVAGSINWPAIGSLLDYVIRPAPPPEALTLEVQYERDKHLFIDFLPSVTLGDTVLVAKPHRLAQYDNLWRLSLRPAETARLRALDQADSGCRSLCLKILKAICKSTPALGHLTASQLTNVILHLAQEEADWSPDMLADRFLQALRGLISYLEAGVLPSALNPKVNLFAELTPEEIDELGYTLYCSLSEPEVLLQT
Chain of UniProt Q8IYU8 (Q8IYU8 whole entry, looked up): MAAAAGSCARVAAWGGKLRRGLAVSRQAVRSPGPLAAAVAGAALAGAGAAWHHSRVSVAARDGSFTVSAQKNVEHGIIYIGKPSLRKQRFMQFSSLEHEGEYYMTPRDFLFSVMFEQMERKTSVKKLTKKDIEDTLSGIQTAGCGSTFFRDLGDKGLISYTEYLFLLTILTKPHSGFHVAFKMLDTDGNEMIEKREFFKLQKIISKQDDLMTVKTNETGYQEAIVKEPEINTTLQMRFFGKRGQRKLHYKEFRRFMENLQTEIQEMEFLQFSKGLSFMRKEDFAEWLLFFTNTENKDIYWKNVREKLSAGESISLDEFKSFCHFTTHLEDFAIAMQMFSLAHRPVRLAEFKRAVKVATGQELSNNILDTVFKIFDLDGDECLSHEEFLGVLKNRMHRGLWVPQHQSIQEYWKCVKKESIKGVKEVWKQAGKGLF
Chain of UniProt P27816 (P27816 whole entry, looked up): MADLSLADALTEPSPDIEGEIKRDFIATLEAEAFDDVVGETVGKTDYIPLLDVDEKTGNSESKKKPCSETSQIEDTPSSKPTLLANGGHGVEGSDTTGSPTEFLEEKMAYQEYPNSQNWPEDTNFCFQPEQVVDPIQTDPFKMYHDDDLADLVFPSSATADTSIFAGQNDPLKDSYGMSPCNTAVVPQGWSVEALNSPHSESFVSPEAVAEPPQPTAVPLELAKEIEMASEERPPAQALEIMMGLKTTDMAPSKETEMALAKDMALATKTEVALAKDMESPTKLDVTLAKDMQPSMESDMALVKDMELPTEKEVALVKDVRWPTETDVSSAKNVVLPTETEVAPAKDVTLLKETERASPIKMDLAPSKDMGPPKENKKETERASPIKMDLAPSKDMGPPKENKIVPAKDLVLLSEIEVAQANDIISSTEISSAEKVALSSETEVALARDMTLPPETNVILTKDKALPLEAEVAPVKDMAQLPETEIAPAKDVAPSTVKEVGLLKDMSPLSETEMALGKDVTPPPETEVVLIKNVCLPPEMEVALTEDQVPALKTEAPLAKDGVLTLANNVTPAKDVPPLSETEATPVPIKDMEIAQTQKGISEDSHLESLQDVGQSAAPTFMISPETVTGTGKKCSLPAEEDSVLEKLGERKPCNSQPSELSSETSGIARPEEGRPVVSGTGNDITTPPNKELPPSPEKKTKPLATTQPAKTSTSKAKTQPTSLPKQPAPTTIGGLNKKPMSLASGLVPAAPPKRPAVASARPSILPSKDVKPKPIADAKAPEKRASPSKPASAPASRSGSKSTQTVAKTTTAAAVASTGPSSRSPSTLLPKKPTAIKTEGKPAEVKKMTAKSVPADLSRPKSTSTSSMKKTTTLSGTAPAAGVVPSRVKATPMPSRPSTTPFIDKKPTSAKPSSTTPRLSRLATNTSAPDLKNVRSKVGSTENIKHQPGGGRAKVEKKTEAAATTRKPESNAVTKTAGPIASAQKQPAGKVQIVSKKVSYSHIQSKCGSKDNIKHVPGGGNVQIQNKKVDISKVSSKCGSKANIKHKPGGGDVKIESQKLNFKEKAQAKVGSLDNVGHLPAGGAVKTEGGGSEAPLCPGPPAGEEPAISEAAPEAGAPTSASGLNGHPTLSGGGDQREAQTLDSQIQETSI
Chain of UniProt Q32MZ4 (Q32MZ4 whole entry, looked up): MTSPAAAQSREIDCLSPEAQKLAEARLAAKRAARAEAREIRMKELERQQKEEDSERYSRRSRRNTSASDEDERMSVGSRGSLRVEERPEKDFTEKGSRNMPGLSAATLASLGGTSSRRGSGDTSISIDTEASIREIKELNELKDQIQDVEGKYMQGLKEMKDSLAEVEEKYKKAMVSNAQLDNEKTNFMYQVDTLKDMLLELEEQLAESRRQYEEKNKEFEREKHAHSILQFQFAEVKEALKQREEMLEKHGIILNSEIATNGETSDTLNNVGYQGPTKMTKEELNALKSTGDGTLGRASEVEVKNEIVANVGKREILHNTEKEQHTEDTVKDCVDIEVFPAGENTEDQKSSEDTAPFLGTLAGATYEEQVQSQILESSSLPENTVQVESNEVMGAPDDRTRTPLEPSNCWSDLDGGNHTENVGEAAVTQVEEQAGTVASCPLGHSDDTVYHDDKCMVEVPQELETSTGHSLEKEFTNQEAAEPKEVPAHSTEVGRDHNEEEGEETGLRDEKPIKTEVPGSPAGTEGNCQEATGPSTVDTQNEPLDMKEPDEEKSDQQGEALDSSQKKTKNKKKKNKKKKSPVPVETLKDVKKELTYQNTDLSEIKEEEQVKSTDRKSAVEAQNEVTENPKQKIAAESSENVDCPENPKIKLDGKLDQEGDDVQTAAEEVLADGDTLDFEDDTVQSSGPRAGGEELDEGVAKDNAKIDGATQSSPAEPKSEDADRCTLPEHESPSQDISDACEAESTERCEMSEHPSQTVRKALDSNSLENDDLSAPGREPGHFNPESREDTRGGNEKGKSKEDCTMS
Chain of UniProt Q96A72 (Q96A72 whole entry, looked up): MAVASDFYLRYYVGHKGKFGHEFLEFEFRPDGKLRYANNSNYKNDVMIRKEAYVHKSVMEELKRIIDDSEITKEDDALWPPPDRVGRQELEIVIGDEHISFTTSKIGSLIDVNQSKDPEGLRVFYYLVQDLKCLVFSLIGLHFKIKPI
Chain of UniProt P49441 (P49441 whole entry, looked up): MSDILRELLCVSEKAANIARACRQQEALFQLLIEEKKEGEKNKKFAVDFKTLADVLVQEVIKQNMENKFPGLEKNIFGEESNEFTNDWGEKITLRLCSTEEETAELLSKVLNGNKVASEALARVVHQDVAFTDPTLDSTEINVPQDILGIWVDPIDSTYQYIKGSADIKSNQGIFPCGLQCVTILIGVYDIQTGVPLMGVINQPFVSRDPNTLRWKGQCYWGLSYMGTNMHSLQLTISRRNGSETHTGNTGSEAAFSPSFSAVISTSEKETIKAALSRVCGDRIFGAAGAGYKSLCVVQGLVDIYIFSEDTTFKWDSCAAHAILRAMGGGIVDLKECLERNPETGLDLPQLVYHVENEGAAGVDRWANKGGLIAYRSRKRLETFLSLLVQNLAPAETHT
Chain of UniProt P02545 (P02545 whole entry, looked up): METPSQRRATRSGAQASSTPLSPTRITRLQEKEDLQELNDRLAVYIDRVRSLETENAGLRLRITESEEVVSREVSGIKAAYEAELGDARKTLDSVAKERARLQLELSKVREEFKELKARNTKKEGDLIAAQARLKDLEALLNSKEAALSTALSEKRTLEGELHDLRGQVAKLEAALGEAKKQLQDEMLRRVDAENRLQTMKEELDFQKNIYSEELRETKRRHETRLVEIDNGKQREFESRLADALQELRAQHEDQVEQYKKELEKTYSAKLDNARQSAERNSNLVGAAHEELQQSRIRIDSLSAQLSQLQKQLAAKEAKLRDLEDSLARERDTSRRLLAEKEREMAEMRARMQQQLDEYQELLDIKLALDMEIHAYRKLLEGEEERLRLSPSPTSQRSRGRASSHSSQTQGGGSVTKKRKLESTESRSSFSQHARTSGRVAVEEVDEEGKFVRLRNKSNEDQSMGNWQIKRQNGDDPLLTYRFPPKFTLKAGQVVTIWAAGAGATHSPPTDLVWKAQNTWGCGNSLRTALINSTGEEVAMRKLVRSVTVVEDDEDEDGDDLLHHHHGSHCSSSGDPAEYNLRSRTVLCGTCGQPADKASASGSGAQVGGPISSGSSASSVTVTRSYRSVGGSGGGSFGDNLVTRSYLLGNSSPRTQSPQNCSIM
Chain of UniProt P33947 (P33947 whole entry, looked up): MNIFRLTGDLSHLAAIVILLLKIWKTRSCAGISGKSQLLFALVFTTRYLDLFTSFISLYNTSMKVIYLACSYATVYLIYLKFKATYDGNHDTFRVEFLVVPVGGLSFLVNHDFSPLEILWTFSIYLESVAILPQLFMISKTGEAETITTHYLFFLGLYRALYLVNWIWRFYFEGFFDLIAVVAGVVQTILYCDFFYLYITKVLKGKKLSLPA

Row | Target | log2 fold change [1] | log2 fold change [2] | log2 fold change [3] | log2 fold change [4] | log2 fold change [5] | log2 fold change [6] | log2 fold change [7] | log2 fold change [8] | log2 fold change [9] | log2 fold change [10] | log2 fold change [11] | log2 fold change [12] | log2 fold change [13] | log2 fold change [14] | log2 fold change [15] | log2 fold change [16] | log2 fold change [17] | log2 fold change [18] | log2 fold change [19] | log2 fold change [20]
1 | LMNA (UniProt P02545) | -0.023 | 0.095 | -0.026 | -0.002 | -0.022 | 0.088 | 0.014 | -0.027 | 0.014 | -0.004 | 0.008 | -0.15 | 0.01 | -0.014 | -0.022 | 0.057 | 0.009 | -0.025 | -0.006 | 0
2 | LRRFIP1 (UniProt Q32MZ4) | -0.024 | 0.003 | -0.012 | -0.01 | 0.005 | -0.019 | -0.027 | -0.002 | 0.014 | 0.004 | 0.06 | 0.099 | -0.075 | -0.019 | 0.019 | 0.028 | -0.004 | -0.007 | 0.011 | 0.013
3 | KTN1 (UniProt Q86UP2) | -0.071 | -0.051 | 0.014 | -0.002 | 0.141 | 0.012 | 0.027 | 0.034 | 0.022 | 0.033 | 0.039 | -0.242 | 0.028 | 0.037 | 0.091 | 0.084 | 0.006 | -0.009 | 0.127 | -0.006
4 | KDELR2 (UniProt P33947) | 0.058 | 0.099 | 0.064 | -0.094 | -0.13 | -0.079 | -0.054 | -0.128 | -0.064 | 0.036 | 0.033 | -0.18 | -0.089 | -0.02 | -0.031 | -0.016 | -0.125 | 0.017 | -0.063 | 0.255
5 | MAGOHB (UniProt Q96A72) | -0.002 | -0.062 | 0.008 | 0.067 | -0.026 | 0.037 | 0.04 | -0.069 | 0.003 | 0.007 | -0.046 | -0.096 | 0.014 | 0.007 | -0.041 | 0.003 | 0.013 | 0.017 | -0.039 | 0.023
6 | MICU2 (UniProt Q8IYU8) | 0.022 | 0.067 | 0.091 | 0.05 | 0.198 | 0.053 | 0.183 | 0.042 | -0.009 | 0.079 | -0.135 | -0.118 | 0 | 0.067 | 0.005 | -0.046 | 0.007 | -0.017 | 0.097 | -0.309 (active)
7 | INPP5B (UniProt P32019) | 0.02 | -0.06 | -0.071 | 0.007 | 0.096 | -0.006 | -0.004 | 0.062 | 0.105 | 0.069 | 0.021 | -0.04 | 0.002 | 0.007 | -0.029 | 0.031 | 0.057 | 0.012 | 0.12 | 0.003
8 | MIEN1 (UniProt Q9BRT3) | -0.011 | -0.029 | 0.036 | -0.054 | -0.002 | 0.081 | 0.073 | 0.016 | 0 | 0.132 | 0.055 | -0.047 | -0.02 | 0.008 | 0.045 | 0.029 | 0.181 | -0.007 | 0.008 | 0.284 (active)
9 | MAPKAPK3 (UniProt Q16644) | 0.24 | 0.097 | -0.025 | 0.069 | -0.134 | 0.033 | 0.063 | -0.012 | 0.015 | 0.039 | -0.084 | 0.036 | 0.003 | 0.064 | 0.048 | 0.016 | -0.015 | 0.004 | -0.14 | -0.049
10 | LTN1 isoform 3 (UniProt O94822) | -0.013 | -0.031 | -0.008 | -0.006 | 0.104 | 0.039 | 0.058 | 0.017 | 0.065 | 0.042 | -0.16 | -0.459 (active) | 0.079 | -0.012 | -0.075 | -0.019 | 0.043 | 0.05 | 0.06 | -0.498 (active)
11 | INPP1 (UniProt P49441) | 0.039 | 0.016 | 0.054 | 0.052 | 0.061 | 0.031 | -0.071 | 0.079 | -0.032 | -0.03 | 0.011 | -0.042 | 0.028 | 0.052 | 0.005 | -0.011 | -0.047 | 0.002 | 0.014 | -0.296 (active)
12 | L2HGDH (UniProt Q9H9P8) | 0.03 | 0.009 | 0.021 | -0.046 | -0.102 | 0.015 | -0.042 | -0.081 | -0.016 | 0.011 | -0.088 | -0.014 | 0.006 | -0.02 | -0.023 | -0.067 | -0.027 | 0.031 | -0.11 | -0.325 (active)
13 | MAP4 (UniProt P27816) | -0.006 | 0.007 | -0.018 | -0.01 | 0.003 | -0.018 | -0.007 | 0.002 | -0.004 | -0.046 | 0.011 | 0.049 | -0.041 | -0.003 | 0.018 | -0.002 | -0.03 | -0.021 | -0.004 | 0.037
14 | KIF2C (UniProt Q99661) | 0.012 | -0.038 | 0.057 | 0.067 | 0.02 | 0.087 | 0.053 | 0.03 | 0.016 | 0.053 | -0.037 | -0.357 (active) | 0.084 | 0.019 | -0.042 | -0.063 | 0.09 | 0.057 | 0.003 | -0.06
15 | MIEF1 (UniProt Q9NQG6) | 0.054 | 0.009 | 0.023 | 0.13 | -0.067 | -0.02 | 0.019 | 0.008 | -0.044 | 0.015 | -0.053 | -0.098 | 0.031 | 0.073 | 0.019 | 0.019 | 0.054 | 0.041 | -0.018 | -0.546 (active)
16 | LMNB2 (UniProt Q03252) | -0.022 | 0.015 | -0.025 | 0.063 | -0.04 | 0.019 | 0.045 | -0.014 | 0.047 | 0.039 | 0.027 | -0.077 | 0.024 | 0.028 | -0.061 | 0.043 | -0.033 | -0.005 | -0.01 | 0.014
